Where “and” joins values, the source holds several entries; their conditions need not be identical. Identical values can stand only once. About 5,700 (36%) of roughly 16,000 compounds were called active. Not shown: some 24% with an inconclusive outcome. The list shows a part of the results. Values without a mark were called inactive. Calls follow the shape of the dose curve; as a rule, active = well fitted curve in the direction sought with a large enough effect; inconclusive = small, poorly fitted or top-dose-only effect, or effect the other way; inactive = no such curve, though single readings can be large or run the other way.
Target: Cytochrome P450 1A2 (Homo sapiens) (UniProt P05177)
Sequence (P05177 whole entry, looked up): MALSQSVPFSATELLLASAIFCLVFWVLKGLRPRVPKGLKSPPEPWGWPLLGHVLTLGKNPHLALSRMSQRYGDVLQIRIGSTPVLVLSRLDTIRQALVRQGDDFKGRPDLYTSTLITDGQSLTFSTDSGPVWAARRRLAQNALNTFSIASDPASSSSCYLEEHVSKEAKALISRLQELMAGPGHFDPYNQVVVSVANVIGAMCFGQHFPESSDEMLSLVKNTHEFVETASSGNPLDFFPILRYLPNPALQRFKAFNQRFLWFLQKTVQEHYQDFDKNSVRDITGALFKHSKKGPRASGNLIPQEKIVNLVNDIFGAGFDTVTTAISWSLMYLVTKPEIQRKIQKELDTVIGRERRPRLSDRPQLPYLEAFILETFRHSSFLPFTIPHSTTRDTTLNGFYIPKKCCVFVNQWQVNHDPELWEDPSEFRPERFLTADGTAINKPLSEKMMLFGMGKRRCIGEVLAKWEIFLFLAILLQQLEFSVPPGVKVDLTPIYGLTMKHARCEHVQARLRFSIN
Assay: Cytochrome panel assay with activity outcomes
Settings: recombinant CYP, pro-luciferin dealkylation, luminescence, p450-cyp1a2; series mostly up to 57.1 µM; activity, negative = inhibition: at the top concentration
% is scaled to controls: 0 for no effect and ±100 for the full control effect.

Structure (SMILES) | activity, negative = inhibition | AC50
CCCCCCN=Cc1c(O)n(C)c(=O)n(C)c1=O |  | 12.6 µM (active)
NC(CCl)=N[C@H]1CN2CCC1CC2 | -4.08% [at 11.4 µM] | 
CCc1ccccc1NC(=S)NC1CC2CCC(C1)N2Cc1ccco1 (stereo not drawn) | 6.19% | 
COCOc1ccc(Br)cc1C(=O)/C=C\c1ccc2c(c1)OCO2 | -3.01% [at 11.4 µM] | 
N#CCCCC[N+]12CN3CN(CN(C3)C1)C2 | 15% [at 2.29 µM] | 
c1csc(CN2CC[C@@]3(CCCNC3)C2)n1 | -12.5% | 
C=C1[C@@H](O)C2C=CC[C@H](C)C(=O)[C@@](C)(O)C=C[C@@H](OC(C)=O)[C@@]23C(=O)N[C@H](Cc2ccccc2)[C@@H]3[C@@H]1C (stereo partly drawn) | -13% | 
O=C(O)[C@H]1C[C@@H]1[C@H](NP(=O)(c1ccccc1)c1ccccc1)c1ccccc1 | -1.74% | 
O=C(c1cc2cc3ccc(Cl)cc3nc2o1)N1CCC2(CC1)OCCO2 |  | 6.31 µM (active)
CCCN1CC[C@@H]2c3cc(O)ccc3CC[C@H]21 | -9.66% | 
COc1cc2c(cc1OC)[C@]13CC[N@+]4(C)CC5=CCO[C@H]6CC(=O)N2[C@@H]1[C@@H]6[C@@H]5C[C@]34O | -11.4% [at 2.29 µM] | 
NCCc1c[nH]c2ccc(O)cc12 |  | 2 µM (active)
CCCN1CCC[C@H](c2cccc(C#N)c2)C1 | -12.2% | 
CCC12C=CCN3CCC4(c5cc(Br)c(OC)cc5N(C)C4C(O)(C(=O)OC)C1OC(C)=O)C32 (stereo not drawn) | -4.2% | 
O=C(c1ccccc1F)c1cn(CC(=O)N2CCOCC2)c2ccccc12 | 0.466% | 
COC(=O)c1[nH]c2ccc(Br)cc2c1NC(=O)Oc1ccccc1 |  | 0.0631 µM (active)
CC(=O)O[C@@H]1CN2CCC1CC2 | -10.4% | 
c1ccc(N2CCC3(CCNCC3)CC2)nc1 | -11.5% | 
CCC1=C(C[C@H]2NCCc3cc(OC)c(OC)cc32)C[C@H]2c3ccccc3CCN2C1 | -6.07% [at 11.4 µM] | 
C[C@]12CC[C@H]3c4ccc(O)cc4CC[C@@H]3[C@H]1CC[C@@H]2OP(=O)(O)O | -11.2% [at 2.29 µM] | 
c1csc(CN2CC3(CCNCC3)C2)n1 | 12.5% | 
O=C(O)/C=C\c1ccc[c]([Sb](=[O])([OH])[OH])c1 | -9.5% [at 2.29 µM] | 
CCCCC/C=C\C/C=C\C/C=C\C/C=C\CCCC(=O)NCC(=O)O | -16.2% | 
CO[C@@H]([CH2][Hg])CN1C(=O)c2ccccc2S1(=O)=O.Cn1c(=O)c2nc[nH]c2n(C)c1=O | -22% [at 2.29 µM] | 

Structure (SMILES) | activity, negative = inhibition | AC50
O=C(Nc1cccc(F)c1)N1CCC2(CC1)CCN(C(=O)Oc1ccccc1)CC2 | -13.8% | 
O=P(Nc1c(Cl)cccc1Cl)(c1ccccc1)c1nc2c(s1)CCCC2 (stereo not drawn) | -1.03% | 
CCN(CC)CCO[C@H]1CC[C@@]2(C)C(=CC[C@@H]3[C@H]2CC[C@]2(C)C(=O)CC[C@H]32)C1 | -19.9% | 
CCN1C[C@]2(C)CC[C@H](O)[C@@]34[C@@H]5CC6[C@@H](OC)C[C@@](O)([C@@H]5[C@@H]6O)[C@H](C[C@@H]23)[C@H]14 | -7.34% [at 25.6 µM] | 
c1ccc2c(c1)Sc1ccccc1N2C[C@H]1CN2CCC1CC2 | -5.29% [at 11.4 µM] | 
CC(C)[C@H](CO)Nc1nc(Nc2cccc(Cl)c2)c2ncn(C(C)C)c2n1 |  | 0.316 µM (active)
C[Se]C[C@@H](N)C(=O)O | 0.0958% | 
COC(=O)[C@@H]1[C@@H](O)[C@@]2(O)c3c(OC)cc(OC)cc3O[C@@]2(c2ccc(OC)cc2)[C@H]1c1ccccc1 | -2.88% [at 11.4 µM] | 
CP(=O)(O)C1=CCNCC1 | 5.68% | 
C[C@H]1CC[C@@]2(NC1)O[C@@H]1C[C@@H]3[C@@H]4CC=C5C[C@@H](O)CC[C@]5(C)[C@@H]4CC[C@]3(C)[C@H]1[C@@H]2C | -1.04% [at 11.4 µM] | 
COc1ccccc1CC1C(=O)C2CCN1CC2 (stereo not drawn) | -5.49% | 
CC(C(=O)c1c[nH]c2ccccc12)N1CCSCC1 (stereo not drawn) |  | 15.8 µM (active)
Cc1ccc(S(=O)(=O)N[C@@H](CCCCN)C(=O)CCl)cc1 | 3.11% | 
Cc1cc(C(C)(C)C)cc(C)c1CC1=NCCN1 | -8.4% [at 25.6 µM] | 
O=c1[nH]c(=O)n(CCC2=CCCCC2)c(O)c1C=Nc1cccc(F)c1 | -0.302% | 
CC[C@H](CO)NC(=O)[C@@H]1C=C2c3cccc4c3c(cn4C)C[C@@H]2N(C)C1 | -14.7% | 
Cc1ccc(N2C(=O)/C(=C/N3CCN(C(=O)c4ccco4)CC3)C(=O)NC2=S)cc1C | -23.4% | 
Nc1nc2ccc(Cl)cc2c2nc(-c3ccco3)nn12 |  | 0.0631 µM (active)
CN(C)CCCc1cccnc1 | -10.2% [at 2.29 µM] | 
CCC(=O)Nc1ccc(N2CCN(CC)CC2)c(Cl)c1 | 5.31% | 
O=C(C1CC(=O)N(C2CCCC2)C1)N1CCC2(CC1)OCCO2 (stereo not drawn) | 0.726% | 
CSCC[C@@H](N)P(C)(=O)O | -11% [at 11.4 µM] | 
COc1cc2cc(c1Cl)N(C)C(=O)C[C@H](OC(=O)C(C)C)[C@]1(C)O[C@@H]1[C@@H](C)[C@H]1C[C@](O)(NC(=O)O1)[C@@H](OC)/C=C\C=C(\C)C2 | -7.72% [at 11.4 µM] | 
C[C@@]12C(=O)OC(=O)[C@@]1(C)[C@H]1CC[C@@H]2O1 | -6% | 

Structure (SMILES) | activity, negative = inhibition | AC50
O=C1c2ccccc2-c2cc([N+](=O)[O-])c([N+](=O)[O-])cc21 |  | 0.251 µM (active)
C=C(C)[C@H]1CC[C@]2(C(=O)O)CC[C@]3(C)[C@@H](CC[C@H]4[C@@]5(C)CC[C@@H](O)C(C)(C)[C@@H]5CC[C@@]43C)[C@H]12 | 10.2% [at 25.6 µM] | 
CC(C)(C)c1cc(C=C(C#N)C#N)cc(C(C)(C)C)c1O |  | 10 µM (active)
CC[C@H]1CN2CC[C@@H]1C[C@H]2[C@@H](O)c1ccnc2ccc(OC)cc12 | -5.06% [at 25.6 µM] | 
C[N+]12CCC(CC1)[C@@H](OC(=O)C(O)(c1ccccc1)c1ccccc1)C2 |  | inactive
Cc1cc(OCc2ccc([N+](=O)[O-])cc2)c2c3c(c(=O)oc2c1)CCCC3 |  | 2.24 µM (active)
NCCc1ccc(O)cc1 | -14.6% | 
O=C(O)c1cc(N=Nc2ccc([As](=O)(O)O)cc2)ccc1O | -9.91% [at 11.4 µM] | 
NNC(=O)c1ccc(O)cc1 | -20.8% | 
C[C@@]12CC[C@H]3[C@H](CC=C4C[C@@H](O)CC[C@@]43C)[C@@H]1CC[C@@H]2N(CCO)CCO | -4.6% [at 11.4 µM] | 
CN1[C@@H](C[C@@H](O)c2ccccc2)CCC[C@@H]1C[C@H](O)c1ccccc1 |  | 5.01 µM (active)
N[C@H]1C[C@H]1c1ccccc1 |  | 5.01 µM (active)
COc1cc(CCN)c(OC)c(OC)c1 |  | 3.16 µM (active)
c1ccc(N2CCCC3(CCNCC3)C2)cc1 | -16.7% | 
CCC1(CC)C(=O)C=CNC1=O | -8.09% [at 25.6 µM] | 
CCc1ccccc1NC(=O)NC1CC2CCC(C1)N2Cc1cccs1 (stereo not drawn) | -17.5% | 
Cc1cccc([C@H](C)c2cnc[nH]2)c1C |  | 0.158 µM (active)
CN1CC[C@@]2(CCCN(C(=O)c3ccncc3)C2)C1 | 2.09% | 
CN1CCN(c2ccc3ccccc3n2)CC1 |  | 10 µM (active) and 3.16 µM (active)
CN(C)CCC(=O)[C@@]1(O)CC[C@H]2[C@H]3CC=C4C[C@@H](O)CC[C@]4(C)[C@H]3CC[C@]21C | -5.71% [at 11.4 µM] | 
COc1ccc2[nH]cc(CCN)c2c1 |  | 1.58 µM (active)
CCNC(=S)NC1CC2CCCC(C1)N2Cc1ccco1 (stereo not drawn) | 0.456% | 
CCOC(=O)c1[nH]c(C)c(C(=O)N2CCC3(CC2)OCCO3)c1C | -26.6% | 
CC(N)Cc1ccccc1Sc1ccc(O)cc1 (stereo not drawn) | -12.6% | 

Structure (SMILES) | activity, negative = inhibition | AC50
O=P(O)(O)C(Cl)(Cl)P(=O)(O)O | -2.79% | 
O=C(O)CCCc1ccc(N(CCCl)CCCl)cc1 | -10.6% [at 25.6 µM] | 
N#CC(=C(/N)Sc1ccccc1N)/C(C#N)=C(/N)Sc1ccccc1N |  | 31.6 µM (active)
O=[N+]([O-])c1cc(-c2ccc([As](=O)(O)O)cc2)ccc1[As](=O)(O)O | -10.9% [at 2.29 µM] | 
COc1ccc(NC(=O)N2CC[C@@]3(CCCN(C(=O)Oc4ccccc4)C3)C2)cc1 | -7.09% | 
CC(=O)[C@]1(O)CC[C@@H]2[C@H]3C[C@@H](C)C4=CC(=O)CC[C@@]4(C)[C@H]3[C@@H](O)C[C@]21C | -1.99% [at 2.29 µM] | 
C[C@]12CCC3c4ccc(OCC(=O)O)cc4CCC3C1CCC2=O (stereo partly drawn) | 0.71% [at 2.29 µM] | 
CS(=N)(=O)CC[C@H](N)P(=O)(O)O (stereo partly drawn) | -13.9% [at 11.4 µM] | 
CC(=O)Nc1ccccc1C(=O)OCc1ccc(C(=O)c2ccccc2)cc1 | -26.4% | 
NCCc1c[nH]c2ccccc12 |  | 3.16 µM (active)
CC(C)N(CC[C@@](C(N)=O)(c1ccccc1)c1ccccn1)C(C)C |  | inactive
C[C@H](N)c1cccc(Cl)c1Cl |  | 1.26 µM (active)
CCOC(C(=O)OCCCN(CC)CC)(c1ccccc1)c1ccccc1 | -0.835% | 
O=C(O)[C@@H]1[C@H](C(=O)O)[C@]2(Cl)C(Cl)=C(Cl)[C@@]1(Cl)C2(Cl)Cl | -14.5% [at 11.4 µM] | 
C[C@@H]1O[C@@H](O[C@H]2C[C@@H](O)[C@]3(CO)[C@@H]4[C@@H](O)C[C@]5(C)[C@H]([C@@H]6COC(=O)C6)CC[C@@]5(O)[C@H]4CC[C@@]3(O)C2)[C@H](O)[C@H](O)[C@@H]1O | -2.23% | 
C=C1[C@@H]2C[C@@]3([C@H]1O)[C@H]1C[C@@H]4[C@@]5(C)CC[C@H](O)[C@]4([C@H]1N(CC)C5)[C@H]3C[C@H]2O | -12.3% [at 25.6 µM] | 
Oc1ccc2[nH]cc(CCCCN3CC=C(c4ccccc4)CC3)c2c1 |  | 31.6 µM (active)
O=P(O)(O)CCP(=O)(O)O | 0.113% [at 11.4 µM] | 
CN[C@H](Cc1ccccc1)c1cccc(OC)c1O | -11.6% [at 11.4 µM] | 
CCCCCCCCCCCCCC(=O)O[C@H]1[C@@H](C)[C@@]2(O)[C@@H](C=C(CO)C[C@]3(O)C(=O)C(C)=C[C@@H]23)C2C(C)(C)[C@]21OC(C)=O (stereo partly drawn) | -12.3% | 
Cc1sc2ccccc2c1CC1=NCCN1 |  | 2.51 µM (active)

Reference: PubChem BioAssay AID1851 (National Center for Advancing Translational Sciences (NCATS), 2009)
